Laboratory results published in PubChem BioAssay (EPA / NIEHS).
“And” between values parts separate entries of the source, which are not always exact repeats. Equal entries are not always repeated. Some compounds were tested as several samples or in several runs, with calls that do not always agree. The source made the active and inactive calls. Rule for the calls: active = hit-call score of the fitted dose curve at least 0.9, where 1 is the maximum; inactive = score below 0.9.

Tests used:
Conditions in all cases: mRNA level, 48 h; actives raise or lower the signal
[1] = read-out: Insulin-like growth factor-binding protein 1 (IGFBP1), IGFBP1 (gene 3484); assay: LTEA_HepaRG_IGFBP1: Life Technologies and Expression Analysis (LTEA) Assay for Insulin-like growth factor-binding protein 1 (IGFBP1) using HepaRG (AID 2283508)
How it was run: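 qRT-PCR mRNA read-out (TaqMan, Fluidigm array), normalised to three housekeeping genes; HepaRG cells, 48 h exposure, 8-pt half-log series from 100 uM, 0.5% DMSO vehicle; bidirectional curve fit vs DMSO baseline.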

[2] = read-out: Interleukin 6 (IL6), IL6 (gene 3569); assay: LTEA_HepaRG_IL6: Life Technologies and Expression Analysis (LTEA) Assay for Interleukin 6 (IL6) using HepaRG (AID 2283509)
How it was run: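 Changes in IL6 mRNA, up or down relative to 0.5% DMSO controls, were derived from concentration-response curves in human HepaRG cells treated for 48 h at up to 100 uM, with ACTB, GAPDH and POLR2A as normalizers.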

[3] = read-out: Interleukin 6 Receptor (IL6R), IL6R (gene 3570); assay: LTEA_HepaRG_IL6R: Life Technologies and Expression Analysis (LTEA) Assay for Interleukin 6 Receptor (IL6R) using HepaRG (AID 2283510);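 for AC50: differentiated human HepaRG liver cells in serum-free induction medium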
How it was run: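 HepaRG, 48 h exposure, 8-pt half-log series, top 100 uM, 0.5% DMSO vehicle, duplicates. Read-out: TaqMan qRT-PCR of IL6R transcript, housekeeping-gene normalized. Gain or loss fitted relative to DMSO baseline.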

[4] = read-out: Keratin 19 (KRT19), KRT19 (gene 3880); assay: LTEA_HepaRG_KRT19: Life Technologies and Expression Analysis (LTEA) Assay for Keratin 19 (KRT19) using HepaRG (AID 2283512)
How it was run: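 HepaRG, 48 h chemical exposure, 8-pt half-log CRC from 100 uM, 0.5% DMSO vehicle, duplicates. Readout: TaqMan qRT-PCR of KRT19 mRNA, housekeeping-normalized (ACTB/GAPDH/POLR2A). Bidirectional fit vs DMSO baseline.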

[5] = read-out: JUN Transcription Factor, JUN (gene 3725); assay: LTEA_HepaRG_JUN: Life Technologies and Expression Analysis (LTEA) Assay for JUN Transcription Factor using HepaRG (AID 2283513)
How it was run: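 HepaRG, 48 h exposure, 8-pt half-log series top 100 uM, 0.5% DMSO, duplicate. JUN mRNA by qRT-PCR (Fluidigm), housekeeping-normalized (ACTB/GAPDH/POLR2A); bidirectional curve fit vs DMSO baseline.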

[6] = read-out: Lipase C (LIPC), LIPC (gene 3990); assay: LTEA_HepaRG_LIPC: Life Technologies and Expression Analysis (LTEA) Assay for Lipase C (LIPC) using HepaRG (AID 2283514)
How it was run: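 In this multiplexed gene-expression screen, human HepaRG cultures received test chemicals for 48 h across eight concentrations with 100 uM highest, in duplicate. Values reflect LIPC mRNA induction or suppression versus DMSO vehicle, from normalized qRT-PCR.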

[7] = read-out: Lipoprotein lipase (LPL), LPL (gene 4023); assay: LTEA_HepaRG_LPL: Life Technologies and Expression Analysis (LTEA) Assay for Lipoprotein lipase (LPL) using HepaRG (AID 2283515)
Protocol: LTEA_HepaRG is a cell based, multiplexed-readout assay that uses HepaRG, a human liver cell line, with measurements taken at 48 hours after chemical dosing on a 96-well plate.LTEA_HepaRG_LPL is one of 102 assay component(s) measured in the LTEA HepaRG cell culture assay. It is a marker of Steatosis.Data from the assay component LTEA_HepaRG_LPL was analyzed into 1 endpoint. This assay endpoint, LTEA_HepaRG_LPL, was analyzed with bidirectional fitting relative to DMSO as the negative control and baseline of activity. Using a type of inducible reporter, measures of mRNA induction for gain or loss-of-signal activity can be used to understand regulation of transcription factor activity. To generalize the intended target to other relatable targets, this assay endpoint is annotated to the esterase intended target family, where the subfamily is lipase.
A total of 1060 chemcials from the ToxCast library were tested in eight-point concentration-response experiments. Cell culture and cytotoxicity assays were conducted at Thermo Fisher Scientific's Custom Services facility (Madison, WI). A single lot of human HepaRG cells (Thermo Fisher Scientific, Frederick, MD) was used for the cell culture experiments. 96-well format collagen type I coated plates of human HepaRG cells were prepared using established methods. Briefly, cryopreserved HepaRG cells were thawed, plated at a density of approximately 100,000 cells/well in HepaRG Thaw, Plate, and General Purpose media (HPRG770, Thermo Fisher Scientific), and incubated for 48 hours. 0.5% DMSO was selected as vehicle control to balance the requisite need of DMSO in HepaRG cultures to maintain differentiation (for example, baseline metabolism, proportions of hepatocytes vs. cholangiocytes), while enabling further hepatic receptor pathway activation (for example, PXR and CAR) in response to chemical exposure. 48 hours after plating, the culture medium was replaced with HepaRG Serum-Free Incudtion Media. Cells were exposed to each test chemical in duplicate and maintained in CO2 incubators for another 48 hours. Chemical plates were thawed to room temperature and 200x concentrations of treatment groups were prepared. 8-point conentration-reponse curves were made with the highest exposure at 100 uM, followed by half-log dilutions, all in 0.5% DMSO. Each test plate contained variouse controls, induction positive controls (1mM phenobarbital), cytotoxicity positive controls ([…] aflatoxin B1), vehicle controls (0.5% DMSO), and total lysis controls (0.5% DMSO). Cell morphology images were taken using an Essen IncuCyte FLR automated microscope, with six 96-well plates imaged in about 24 minutes. Images were captured and exported and JPEG files. Spent culture media was transfered to black-well plates for the LDH assay, and remaining media was sorted at -80 C for later use. Cells were treated with RLT buffer and frozen until shipped for gene expression analysis. Total RNA was isolated from the cell suspension in 75 uL of Buffer RLT (Qiagen, Germantown, MD 20874) by Quintiles/Expression Analysis (Durham, NC) using a custom isolation procedure. Total RNA from each plate well was transferred to a preamplification plate. Fluidigm's 96.96 Dynamic ArrayTM (Fluidigm, Amsterdam, the Netherlands) technology was used for gene expression analyses by quantitative reverse transcription polymerase chain reaction (qRT-PCR, performed by Quintiles/Expression Analysis, Durham, NC)89. Standard TaqManTM Assays (Applied Biosystems/ThermoFisher Scientific, Foster City, CA) were used to assess the expression of 93 genes selected based on their selectivity and sensitivity to important hepatic receptors known to be modulated by environmental chemicals; importance in human hepatocyte functionality; and hepatotoxicity. […]

[8] = read-out: MicroRNA 122 (MIR122), gene 406906; assay: LTEA_HepaRG_MIR122: Life Technologies and Expression Analysis (LTEA) Assay for MicroRNA 122 (MIR122) using HepaRG (AID 2283516); note: the transcript read is the microRNA miR-122
How it was run: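 qRT-PCR read-out (TaqMan, Fluidigm array), normalized to three housekeeping genes; HepaRG cells dosed 48 h at 8 concentrations up to 100 uM in 0.5% DMSO, duplicate; gain or loss fitted against DMSO baseline.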

[9] = read-out: matrix metalloproteinase-10 (MMP10), MMP10 (gene 4319); assay: LTEA_HepaRG_MMP10: Life Technologies and Expression Analysis (LTEA) Assay for matrix metalloproteinase-10 (MMP10) using HepaRG (AID 2283517)
How it was run: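 In differentiated HepaRG cultures kept in 0.5% DMSO, test chemicals act for 48 h over an eight-point range with a top dose of 100 uM. Expression is then quantified by TaqMan RT-PCR against ACTB, GAPDH and POLR2A.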

[10] = read-out: Potassium channel subfamily K member 1 (KCNK1), KCNK1 (gene 3775); assay: LTEA_HepaRG_KCNK1: Life Technologies and Expression Analysis (LTEA) Assay for Potassium channel subfamily K member 1 (KCNK1) using HepaRG (AID 2283511)
How it was run: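 Human HepaRG cultures receive test chemicals for 48 h in 0.5% DMSO, top concentration 100 uM with half-log dilutions. Induction or suppression of KCNK1 mRNA relative to DMSO is derived by bidirectional fitting of qRT-PCR data.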

**Q.** CC/C(=C(\c1ccccc1)c1ccc(OCCN(C)C)cc1)c1ccccc1 was tested. Which AC50 [1] did it give?
**A.** 65.9 µM (active) and 57 µM (active)

**Q.** What about the AC50 [2] of the same compound?
**A.** 71.4 µM (active) and 92.3 µM (active)

**Q.** What about the AC50 [3] of the same compound?
**A.** 93.4 µM (active)

**Q.** And the outcome [3]?
**A.** inactive

**Q.** And the AC50 [4]?
**A.** 11.2 µM (active)

**Q.** What about the outcome [4] of the same compound?
**A.** inactive

**Q.** What about the AC50 [5] of the same compound?
**A.** 74.6 µM (active) and 89.2 µM (active)

**Q.** And the AC50 [6]?
**A.** 93.9 µM (active)

**Q.** What about the outcome [6] of the same compound?
**A.** inactive

**Q.** What about the AC50 [7] of the same compound?
**A.** 76.5 µM (active)

**Q.** What about the outcome [7] of the same compound?
**A.** inactive

**Q.** And the outcome [8]?
**A.** inactive

**Q.** What about the AC50 [9] of the same compound?
**A.** 75 µM (active) and 50 µM (active)

**Q.** With C#C[C@]1(O)CC[C@H]2[C@@H]3CCc4cc(O)ccc4[C@H]3CC[C@@]21C as the compound, how does the outcome [1] read?
**A.** inactive

**Q.** And the outcome [2]?
**A.** inactive

**Q.** What about the outcome [3] of the same compound?
**A.** inactive

**Q.** What about the outcome [10] of the same compound?
**A.** inactive

**Q.** What about the outcome [4] of the same compound?
**A.** inactive

**Q.** What about the outcome [5] of the same compound?
**A.** inactive

**Q.** And the outcome [6]?
**A.** inactive

**Q.** And the outcome [7]?
**A.** inactive

**Q.** And the outcome [8]?
**A.** inactive

**Q.** What about the outcome [9] of the same compound?
**A.** inactive

**Q.** O=C(c1ccc(OCCN2CCCCC2)cc1)c1c(-c2ccc(O)cc2)sc2cc(O)ccc12 was tested. Which AC50 [1] did it give?
**A.** 75.6 µM (active)

**Q.** And the AC50 [2]?
**A.** 75.9 µM (active)

**Q.** And the outcome [3]?
**A.** inactive

**Q.** What about the outcome [10] of the same compound?
**A.** inactive

**Q.** And the outcome [4]?
**A.** inactive

**Q.** And the AC50 [5]?
**A.** 82.6 µM (active)

**Q.** What about the outcome [6] of the same compound?
**A.** inactive

**Q.** What about the AC50 [7] of the same compound?
**A.** 80.4 µM (active)

**Q.** What about the outcome [8] of the same compound?
**A.** inactive

**Q.** And the AC50 [9]?
**A.** 78.7 µM (active)

**Q.** Which outcome [1] does the source give for C[C@]12CC[C@@H]3c4ccc(O)cc4CC[C@H]3[C@@H]1CC[C@@H]2O here?
**A.** inactive

**Q.** And the outcome [2]?
**A.** inactive

**Q.** And the outcome [3]?
**A.** inactive

**Q.** And the outcome [10]?
**A.** inactive

**Q.** What about the outcome [4] of the same compound?
**A.** inactive

**Q.** What about the outcome [5] of the same compound?
**A.** inactive

**Q.** What about the outcome [6] of the same compound?
**A.** inactive

**Q.** And the outcome [7]?
**A.** inactive

**Q.** What about the outcome [8] of the same compound?
**A.** inactive

**Q.** What about the outcome [9] of the same compound?
**A.** inactive

**Q.** What does the source list for COC(=O)c1ccc(C(=O)OC)cc1?
**A.** outcome [1]: inactive; outcome [2]: inactive; outcome [3]: inactive; outcome [10]: inactive; outcome [4]: inactive; outcome [5]: inactive; outcome [6]: inactive; outcome [7]: inactive; outcome [8]: inactive; outcome [9]: inactive

**Q.** What does the source list for C=C(C)C(N)=O?
**A.** outcome [1]: inactive; outcome [2]: inactive; outcome [3]: inactive; outcome [10]: inactive; outcome [4]: inactive; outcome [5]: inactive; outcome [6]: inactive; outcome [7]: inactive; outcome [8]: inactive; outcome [9]: inactive

**Q.** CCCCOCCOCCO was tested. Which outcome [1] did it give?
**A.** inactive

**Q.** And the outcome [2]?
**A.** inactive

**Q.** And the outcome [3]?
**A.** inactive

**Q.** And the outcome [10]?
**A.** inactive

**Q.** And the outcome [4]?
**A.** inactive

**Q.** And the outcome [5]?
**A.** inactive

**Q.** And the outcome [6]?
**A.** inactive

**Q.** What about the outcome [7] of the same compound?
**A.** inactive

**Q.** What about the outcome [8] of the same compound?
**A.** inactive

**Q.** And the outcome [9]?
**A.** inactive
